Screening results from PubChem.
Shown are actives, neighbours in structure and some others; about 21% of the full set was active somewhere.
Pf growth 48h – Primary qHTS for delayed death inhibitors of the malarial parasite plastid, 48 hour incubation. P. falciparum luciferase growth in erythrocytes, 48 h. Potency, µM (doses to about 28.7 µM), inactives show at the top dose activity change, negative = inhibition, hits mostly inhibitors. actives 5.9% (n = 310,000); note: potency is the fitted concentration of half-maximal effect; % is set by controls: 0 for no effect and ±100 for the full control effect
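Compounds are pin-transferred into medium, infected erythrocytes (2% hematocrit, 0.1% parasitemia final) are added, and plates sit one parasite generation at 37 C in 5% CO2. Detection reagent is then added and luminescence measured.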
Pf growth 96h – Primary qHTS for delayed death inhibitors of the malarial parasite plastid, 96 hour incubation | P. falciparum luciferase reporter growth, 96 h | Potency, µM (series often up to 28.7 µM), without a hit: top-dose activity change, negative = inhibition, most hits filed as inhibitors | actives 6.9% (n = 320,000) | AID 504834, 2011; note: potency is the fitted concentration of half-maximal effect; % is set by controls: 0 for no effect and ±100 for the full control effect
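Infected RBCs, 2% Hct / 0.05% parasitemia final; luciferase-reporter P. falciparum; cpd 96 h, 37 C, 5% CO2; luciferase detection reagent; luminescence.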
Cycloheximide cs – Cycloheximide Counterscreen for Small Molecule Inhibitors of Shiga Toxin; cell reporter, cycloheximide protein synthesis inhibition counterscreen; max response, %; actives 12% (n = 300,000); in the data active = max response mostly above about 13%, no sharp cut-off; inactive = mostly below about 14%; note: read at 38.3 µM for the half of the compounds with a filed dose; 0% is about no effect
Shiga toxin inh – A qHTS for Small Molecule Inhibitors of Shiga Toxin; Vero cells, Shiga toxin protein synthesis inhibition reporter; inhibition, % at 38.7 µM; actives 9.2% (n = 290,000); AID 2315, 2010; in the data active = inhibition mostly above about 28%, no sharp cut-off; inactive = mostly below about 43%; note: 0% is about no effect
Active calls of the source: *; ? = inconclusive; nt = no result shown; ! = not confirmed by another sample; [ ] = remark or other dose. Unless noted, calls come from the whole dose curve; as a rule, active = well fitted inhibition curve with a large enough effect; inconclusive = small, poorly fitted or top-dose-only effect, or another doubt; inactive = no such curve, though single readings can be large or run the other way.

SMILES	Pf growth 48h	Pf growth 96h	Cycloheximide cs	Shiga toxin inh
Cc1ccc(-c2nc(P(=O)(c3ccccc3)c3ccccc3)c(N3CCOCC3)o2)cc1	10µM*	10µM*	-6	13
CCSc1oc(-c2ccco2)nc1S(=O)(=O)c1ccc(F)cc1	?	nt	-2	-1
O=c1c2ccccc2oc2cc(NCCCn3ccnc3)ccc12	17%	-95%	24*	24*
Nc1nc(CSc2n[nH]c(-c3ccccc3)n2)nc(Nc2ccccc2)n1	-1%	?	-1	-10
CCn1cc(C(=O)N[C@@H](CCSC)C(=O)NCCCO)c(=O)c2cc3c(cc21)OCO3	?	?	-3	-6
CC(=O)Nc1ccc(NC(=O)CSc2nnc(NC(=O)c3ccc(Br)o3)s2)cc1	5%	1%	-3	4
CN(C)C(=O)C(CCN1CCC(O)(c2ccc(Cl)cc2)CC1)(c1ccccc1)c1ccccc1	2.9µM*	2.9µM*!	-5	-17
CCN(CC)S(=O)(=O)c1ccc(N2CCOCC2)c(NC(=O)C(=O)c2c(-c3ccccc3)cc3ccccn23)c1	6.6µM*	nt	-2	-15
Cc1ccc(C(=O)c2c3ccccc3[n+]([O-])n2CCC(N)=O)cc1	-4%	16%	14	27
COc1ccc(N2CCN(CC(=O)Nc3ccccc3C(=O)NCc3ccccc3)CC2)cc1	13µM*	?	nt	nt
Cc1cc(C)c2nc(NC(=O)[C@@H](NC(=O)c3cccc(S(=O)(=O)N4CCOCC4)c3)C(C)C)sc2c1	9.3µM*	6.6µM*	32*	64*
CCOC(=O)/C(=C\Nc1ccc(OC(F)(F)F)cc1)Sc1ncc(C(F)(F)F)cc1Cl	2.1µM*	nt	-3	-25
COc1ccc2c(C)c(C(=O)NCC(C)O)oc2c1OC (stereo not drawn)	23%	6%	1	-13
O=C(NCCCCN1CCOCC1)c1cc2ccccc2o1	nt	nt	4	-21
CCNC(=O)O/N=C(\C)c1sc(-c2ccccc2)nc1C	17%	?	39*	61*
Cc1ccc(-c2nnc(SCC(=O)N/N=C/c3c(C)nn(-c4ccccc4)c3C)n2-c2ccccc2)cc1	6%	4%	1	-11
O=C1Nc2ccccc2C1(O)Cc1ccncc1 (stereo not drawn)	12%	9.3µM*	13	-7
NC(C(=O)O)C1CC(Cl)=NO1 (stereo not drawn)	?	3.3µM*	-4	-11
CC(=O)c1ccc(S(=O)(=O)Nc2cccc(-c3cn4c(n3)SCC4)c2)cc1	3%	?	14	12
COc1cc2ncc(S(=O)(=O)c3ccccc3)c(N3CCCC(C)C3)c2cc1OC (stereo not drawn)	?	11%	0	-4
Cc1ccc(-c2cnc(C3CC3)o2)cc1S(=O)(=O)Nc1ccccc1	?	15µM*	-8	-3
COc1ccc(N2C(=O)c3ccccc3NC23CCCCC3)cc1	134%	187%	26*	52
CC(C)N1CC(O)=C(c2ccccc2)C1=N	13%	27%	1	30
S=C(Nc1ccc(Cl)cc1Cl)NC1CCN(Cc2ccccc2)CC1	?	?	1	-4
Cc1cccc(N(C)S(=O)(=O)c2ccc(-c3cnc(C4CC4)o3)cc2)c1	0%	15µM*	-3	-2
SMILES	Pf growth 48h	Pf growth 96h	Cycloheximide cs	Shiga toxin inh
Cc1ccc(C)c(N(C)C(=O)c2ccc3c(=O)n4c(nc3c2)CCCCC4)c1	-25%	32%	11	-7
COc1c(Cl)cc(C(=O)NCc2ccco2)cc1Cl	62%	?	-2	3
CN(C(=O)c1ccc2c(=O)n3c(nc2c1)CCCCC3)c1ccccc1F	7%	?	17*	-1
CC(Cc1ccccn1)NC(=O)CCc1nnc(C2CCCCC2)o1 (stereo not drawn)	0%	13µM*	11*	15
O=C(CSc1ccc(F)cc1)NCCSc1ccccc1	52%	-14%	16	54
O=C(COC(=O)C1CC1)Nc1ccc(Cl)cc1Cl	11%	-16%	nt	nt
CN(C)c1ccc(/C=N/Nc2nncc3ccccc23)cc1	-124%	-4%	28*	109*
Cc1nc(-c2cccs2)sc1C(=O)NN	20%	18%	-1	-15
Nc1c(C(=O)CSc2ncccn2)c(=O)[nH]c(=O)n1C1CC1	37%	41%	nt	nt
CCc1ccc(NC(=O)NCCN2CCc3ccccc3C2)cc1	4%	2.1µM*	15	15
NCCCn1c(C(=O)c2cc(Cl)c(N)c(Cl)c2)c2ccc([N+](=O)[O-])cc2[n+]1[O-]	12µM*	?	nt	nt
CCOC(=O)Cn1c(=O)oc2ccc(C)cc21	45%	?	-5	-12
Brc1ccccc1-c1csnn1	10%	26%	-4	20
CCOCCn1cnc2sc(C(=O)NCC(=O)OCC)c(C)c2c1=O	23%	3%	23*	32*
CCOC(=O)c1cnc2c(-c3ccccc3)cnn2c1C	238%	364%	39*	91*
O=C(Nc1nc(-c2ccccn2)cs1)c1ccc(F)c(S(=O)(=O)N2CCOCC2)c1	1.5µM*	0.83µM*	nt	nt
CC1=CC(C)C2COC(c3ccc[n+](C)c3)C1C2C (stereo not drawn)	15µM*	?	1	-6
Cc1ccc(C(=O)Nc2nc(-c3ccccn3)cs2)cc1S(=O)(=O)N1CCOCC1	1.7µM*	0.47µM*	nt	nt
CCn1c2ccccc2c2nc3cc(OC)c(OC)cc3nc21	30%	3.3µM*	2	-16
[O-][n+]1cccc2c(Br)cc(Br)c(O)c21	12%	0%	-2	-16
CN1CCN(CCOc2ccc(-c3ccccc3)cc2)CC1	?	?	46*	86*
COCc1nn2c(N)c(-c3ccccc3)cnc2c1-c1ccccc1	60%	?	38*	33*
NS(=O)(=O)c1ccc(NC(=O)COc2cccc3ccccc23)cc1	-6%	-25%	-3	-6
CCN1CCN(C(c2cccs2)C(C)NC(=S)NC2CCCCC2)CC1 (stereo not drawn)	-7%	-12%	-2	-3
O=C(COC(=O)c1ccc(F)cc1F)Nc1cc(S(=O)(=O)N2CCOCC2)ccc1Cl	36%	126%	nt	nt
COc1ccc(NC(=O)C2CCCN(c3nccc(C)n3)C2)cc1 (stereo not drawn)	-12%	10µM*	-2	16
CCCc1nnc(SCC(=O)NC2CC2)n1C	18%	-2%	-5	-10
CC1=NN(c2nc3ccccc3[nH]2)C(=O)C1Cc1ccccc1 (stereo not drawn)	2.6µM*	4.1µM*	11	19
C[C@@H](C1CC[C@@]2(O)C3=CC(=O)[C@@H]4C[C@@H](O)[C@@H](O)C[C@]4(C)[C@H]3CC[C@]12C)[C@H](O)CCC(C)(C)O (stereo partly drawn)	nt	nt	10	2
